Results published in PubChem BioAssay (NCATS).
Records with an inconclusive call do not appear. Where a call stands in place of a potency, no number is given. Values without a mark were called inactive. Calls of active or inactive are those of the source. Calls come from the whole dose curve; as a rule, active = well fitted cell-killing curve with a large enough effect; inconclusive = small, poorly fitted or top-dose-only effect, or effect the other way; inactive = flat fitted curve, though single readings scatter.

The molecules below were run on SKOV3 (assay: Primary qHTS to identify gynecologic anti-cancer compounds using libraries of approved drugs and bioactive compounds (AID 1345084; note: nearly all actives have a fitted effect of over 55% in size)). Settings: Gynecologic cancer cell panel viability, ATPlite luminescence, 48 h; series mostly up to 57.5 µM.
Procedure, shortened: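 Cells, 1,000 per well, were allowed to settle for 16 h at 37 C before compound addition. Five concentrations were tested for 48 h, and viability was read by ATPlite luminescence after 15 min at room temperature.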

SMILES | Potency | activity change, negative = cytotoxicity
CN1CCN(C(=O)CN[C@@H]2C[C@H]2c2ccc(OCc3ccccc3)cc2)CC1 | inactive | 
O=C(Nc1ccc(-n2nc(C(F)(F)F)cc2C(F)(F)F)cc1)c1ccncc1F | inactive | 
COc1ccc(NC(=O)C2C[C@H](C)CC[C@H]2C(C)C)cc1 (some centres undefined) | inactive | 
O=C(Nc1cc(C(F)(F)F)ccc1N1CCCCC1)c1ccncc1 | inactive | 
COc1cc(C2OC(c3ccc(OC)c(OC)c3)C(C)C2C)ccc1O (centres undefined) | inactive | 
CC1CCC(=O)CC(SCC(O)C(=O)O)CCC(=O)O1 (centres undefined) | inactive | 
O=C(Nc1ccc(C(F)(F)F)cn1)N1CCN(c2ncccc2C(F)(F)F)CC1 | inactive | 
COc1cc(O)cc(OC2OC(CO)C(O)C(O)C2O)c1 (centres undefined) | inactive | 
CC(=O)O[C@H]1C[C@@](O)(C(C)C)[C@@H]2[C@@H](OC(=O)c3ccc(O)cc3)CC(C)=CC[C@@]12C | inactive | 
COC(=O)CC[C@@H](C)C1CCC2C3CCC4C[C@H](OC(C)=O)CCC4(C)C3C[C@H](O)C21C (some centres undefined) | inactive | 
C=C1CC[C@H]2C(=C)CC[C@H]3C(=C)C(=O)O[C@@H]3[C@@H]12 | inactive | 
COc1cccc(NCCC2(c3ccccc3)CC(C)(C)OC(C)(C)C2)c1 | inactive | 
COc1cc(C(=O)NCC2(N(C)C)CCCC2)cc(OC)c1OCc1ccccc1 | inactive | 
Cc1cnn(-c2ccccc2)c1NC(=O)COCc1ccccc1 | inactive | 
C=CC(C)(C)c1[nH]c2ccccc2c1C[C@@H]1NC(=O)[C@H](C)NC1=O | inactive | 
O[C@@](Cc1ncc(CC2(C(F)(F)F)CC2)[nH]1)(c1ccc(-n2cccn2)cc1)C(F)(F)F | inactive | 
CC1(C)CCC2(C(=O)OC3OC(COC4OC(CO)C(O)C(O)C4O)C(O)C(O)C3O)CCC3(C)C(=CCC4C5(C)CCC(OC6OCC(O)C(O)C6O)C(C)(C)C5CCC43C)C2C1O (centres undefined) |  | -2.57% [at 11.6 µM]
C=C(COC(=O)C(O)C(O)CN)C12OC1C1(C)C(=CC2=O)C(O)C(O)CC1C (centres undefined) | inactive | 
CC(C)(C)C1CCN(C(=O)n2ncc(C(O)(c3ccccc3)c3ccccc3)n2)CC1 | inactive | 
O=c1[nH]c([C@@H]2CCCN2)nc2c1oc1ccc(Cl)cc12 | inactive | 

SMILES | Potency | activity change, negative = cytotoxicity
CC(C)(O)C1CC(=O)C2(C)C(CCC3(C)C(c4ccoc4)OC(=O)C4OC432)C12CCC(=O)OC2 (centres undefined) | inactive | 
C/C=C\NC(=O)C1NC(=O)C(CC(N)=O)NC(=O)C(NC(=O)C(=O)C(C)CC)Cc2ccc(O)c(c2)-c2cccc3c2NC(=O)C3(O)C1O (centres undefined) | inactive | 
COc1ccc(CN2CCN(C(=O)CCNC(=O)c3ccc(C(C)(C)C)cc3)CC2)cc1 | inactive | 
Cc1ccccc1C(C(=O)NC1CCCCC1)N(C(=O)Cn1cnc2ccccc21)c1cccc(F)c1 (centres undefined) | inactive | 
COc1c2c(c(C)c3c1C(=O)OC3)O[C@@]1(C)C[C@@H](OC(C)=O)[C@]34O[C@](OC)(CC[C@]3(C)[C@H]1C2)OC4(C)C | inactive | 
CC(C)c1ccc(NC(=O)Cn2cnc3c2c(=O)n(C)c(=O)n3C)cc1 | inactive | 
Cc1ccc(N2CCN(S(=O)(=O)N3CCCCC3)CC2)c(C)c1 | inactive | 
COc1ccc(S(=O)(=O)Nc2cc(Cl)cc(Cl)c2OC)cc1N1CCNCC1 | inactive | 
O=C(NCCN1CCC(n2c(=O)[nH]c3ccccc32)CC1)c1cc2cc(F)ccc2[nH]1 | inactive | 
C=C1C(=O)OC2C1CCC1(C)C(O)CCC(=C)C21 (centres undefined) | inactive | 
COc1ccc(C#Cc2ccc(C(=O)N3CCC[C@@H](CO)C3)cc2)cc1 | inactive | 
C#CCNCc1cc2cc(OCc3ccccc3)ccc2[nH]1 | inactive | 
CCS(=O)c1nc(-c2cccc(OCc3ccccc3)c2)cc(C(F)(F)F)n1 (centres undefined) | inactive | 
COC(=O)C(Cc1ccc(OCCn2c(=O)sc3cc(C(=O)c4ccccc4)ccc32)cc1)C(=O)OC | inactive | 
CCC/C=C/c1cc2c(C=O)c(O)c(CC=C(C)C)cc2o1 | inactive | 
O=C(NCc1ccccc1)c1ccc2c(=O)n(-c3cccc(C(F)(F)F)c3)c(=S)[nH]c2c1 | inactive | 
CCC(CC)C(=O)OC12C(OC(=O)C(C)C)C(C)C3(O)C(C=C(CO)CC4(O)C(=O)C(C)=CC43)C1C2(C)C (centres undefined) | inactive | 
COc1ccc2cc(-c3cc(-c4cc(Cl)cc(Cl)c4)nn3C(C)c3ccc(C(=O)NCCC(=O)O)cc3)ccc2c1 (centres undefined) | inactive | 
CC(C)[C@@H](c1ccc(C(F)(F)F)cc1CN(Cc1cc(C(F)(F)F)cc(C(F)(F)F)c1)c1nnn(C)n1)N1CCC(C(=O)O)CC1 | inactive | 
